Screens deposited in PubChem BioAssay by National Center for Advancing Translational Sciences (NCATS).
In the library only some 10% were active in any assay of this set; here they are far more common.
ALDH1A1 block = qHTS Assay for Inhibitors of Aldehyde Dehydrogenase 1 (ALDH1A1); Purified ALDH1A1, NADH fluorescence, propionaldehyde substrate; Potency, µM (titrated, usually from 75.3 µM), inactives show top-dose activity, negative = inhibition, most hits filed as inhibitors; AID 1030, 2008; 220,000 tested, 7.3% active;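 note: potency is the fitted concentration of half-maximal effect; plate controls were no enzyme wells and a reference inhibitor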
Target sequence (P00352 whole entry, looked up): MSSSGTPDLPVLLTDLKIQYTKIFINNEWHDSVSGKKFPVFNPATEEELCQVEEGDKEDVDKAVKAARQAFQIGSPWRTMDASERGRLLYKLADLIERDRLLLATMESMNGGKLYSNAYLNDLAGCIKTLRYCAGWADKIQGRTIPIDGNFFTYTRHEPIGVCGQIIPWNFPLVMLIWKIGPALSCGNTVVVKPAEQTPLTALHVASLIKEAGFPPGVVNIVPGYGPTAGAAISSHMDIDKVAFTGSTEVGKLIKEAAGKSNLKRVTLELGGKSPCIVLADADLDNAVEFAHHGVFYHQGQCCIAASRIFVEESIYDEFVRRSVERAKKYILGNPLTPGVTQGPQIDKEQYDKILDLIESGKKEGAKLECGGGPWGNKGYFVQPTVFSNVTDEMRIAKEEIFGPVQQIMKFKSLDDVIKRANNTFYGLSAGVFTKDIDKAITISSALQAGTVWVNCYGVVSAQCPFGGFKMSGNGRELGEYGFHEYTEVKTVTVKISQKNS
PNC assembly inh = High Content Assay for Compounds that inhibit the Assembly of the Perinucleolar Compartment; PC3M PTB-GFP, PNC prevalence imaging, 16 h; stronger effect = lower value; activity change (PNC), negative = inhibition, % at 10 µM; 140,000 tested, 3.1% active; AID 2417, 2010;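 active = readout at or below -70, meaning at least 70% loss of cells showing the perinucleolar compartment, a nuclear body marking cancer cells; inconclusive = readout between -30 and a set limit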;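 note: plate controls were DMSO wells for no effect and camptothecin positive control wells for full effect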
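Compounds are pinned in duplicate onto adhered PC3M cells stably expressing GFP-tagged PTB and incubated 16 h at 37 C. Cells are then fixed, nuclei stained with Hoechst, and PNC-positive cells counted.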
LMNA splice mod = qHTS Assay for Modulators of Lamin A Splicing | HeLa LMNA splicing GFP/RFP minigene ratio, 48 h | AID 1487, 2009 | Potency, µM (series often up to 46.1 µM), for the others: top-dose ratio change, negative = inhibition, most hits filed as inhibitors | 200,000 tested, 0.01% active; active = well fitted inhibition curve with a large enough effect in the signal ratio, with a control signal flat, not every such curve was filed as active; inconclusive = small, poorly fitted or top-dose-only effect, or effect the other way, or a change in a side signal; the % refers to the signal ratio; note: potency is the fitted concentration of half-maximal effect
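S3 HeLa stable clones carrying a lamin A-EGFP splicing minigene plus DsRed2 were seeded at 600 cells/well in Opti-MEM with 2% FBS, pin-dosed and incubated 48 h at 37°C. Acumen cytometry (488 nm) gave the GFP/RFP total-intensity ratio.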
HPGD block = qHTS Assay for Inhibitors of HPGD (15-Hydroxyprostaglandin Dehydrogenase) | 15-hydroxyprostaglandin dehydrogenase [NAD(+)] (Homo sapiens), P15428 | 150,000 tested, 4.3% active | Potency, µM, for the others: at the highest dose activity change, negative = inhibition, usual class: inhibitors | purified HPGD, NADH fluorescence kinetic, PGE2 substrate | AID 894, 2007; note: potency is the fitted concentration of half-maximal effect
Target sequence (P15428 whole entry, looked up): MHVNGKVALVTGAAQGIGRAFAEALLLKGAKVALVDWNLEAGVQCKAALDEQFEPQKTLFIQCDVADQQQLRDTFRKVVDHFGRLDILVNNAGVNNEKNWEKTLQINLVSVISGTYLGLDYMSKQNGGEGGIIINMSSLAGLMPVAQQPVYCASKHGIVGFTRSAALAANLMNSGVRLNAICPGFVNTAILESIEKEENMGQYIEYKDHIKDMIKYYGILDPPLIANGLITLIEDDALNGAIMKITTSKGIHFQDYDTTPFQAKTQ
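NADH formation kinetics: reaction with 30 uM PGE2 and 1 mM NAD+ (final), 20 nM enzyme, Tris-HCl pH 8 with Tween 20, after 15 min compound preincubation at room temperature. Fluorescence change, last versus first of five reads.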
12-hLO inh = qHTS Assay for Inhibitors of 12-hLO (12-human lipoxygenase); AID 1452, 2008; Polyunsaturated fatty acid lipoxygenase ALOX12 (Homo sapiens), P18054; purified 12-hLO, xylenol orange hydroperoxide absorbance; Potency, µM (series often up to 57.1 µM), for the others: top-dose activity change, negative = inhibition, actives largely listed as inhibitors; 150,000 tested, 0.12% active; active = well fitted inhibition curve with a large enough effect; inconclusive = small, poorly fitted or top-dose-only effect; note: potency is the fitted concentration of half-maximal effect; nearly all actives have a fitted effect of over 55% in size
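Purified human 12hLO (150 nM final) was preincubated with compounds for 15 min at room temperature in 25 mM Hepes pH 7.0, 0.01% Triton X-100, then reacted with 40 uM arachidonic acid for 30 min. Hydroperoxide was detected with ferrous iron/xylenol orange.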
* marks the source's active call; other numbers are inactive results; ? = inconclusive; . = no result given; [ ] = dose if it differs, or a comment. Unless noted, calls come from the whole dose curve; as a rule, active = well fitted inhibition curve with a large enough effect (not every such curve was filed as active); inconclusive = small, poorly fitted or top-dose-only effect, or another doubt; inactive = no such curve, though single readings can be large or run the other way. Unless noted, % is set by controls: 0 for no effect and ±100 for the full control effect.

SMILES | ALDH1A1 block | PNC assembly inh | LMNA splice mod | HPGD block | 12-hLO inh
COc1ccc2c(c1)-c1nc(/N=C/c3ccc(O)c(OC)c3)sc1CC2 | 25µM* | -8 | -9% | -26% | -7%
COC(=O)c1ccc(C(NC(=O)OCc2ccccc2)/C(I)=C/[C@@H](C)C(=O)NCc2ccc(C)o2)cc1 (some centres undefined) | 28µM* | . | . | -27% | -5%
O=C(CSC(=S)N1CCCC1)c1cc(Br)cc(Br)c1O | 16µM* | . | ? | . | .
COC(=O)C/C=C/[C@@H](C)[C@H](O)c1ccccc1Br | 12% | . | . | 2% | .
Cc1ccc(-c2ccc(SCC(=O)Nc3cc(C)on3)nn2)cc1 | 24% | . | . | . | .
COc1ccccc1NC(=O)COC(=O)c1ccccc1OCC(=O)Nc1ccc(SC(F)F)cc1 | 10% | 15 | 1% | -25% | -1%
C[C@@H]1C(=O)O[C@@H]2C[C@]34[C@H]5C[C@@H](C(C)(C)C)[C@@]36[C@@H](OC(=O)[C@@H]6O)O[C@@]4(C(=O)O5)[C@@]12O | 2%[20.9 µM] | . | -12% | 1% | -5%[25.6 µM]
O=C1C=C(O)c2ccccc2C1=O | 16µM* | . | 13% | ? | -13%
CC(C)(C)OC(=O)N/N=C/c1c[nH]c2ccccc12 | 8% | -109* | -1% | -11% | -1%
Cc1ccn2cc(CNC(=O)c3ccc(Br)o3)nc2c1 | 1% | -19 | 2% | 16µM* | -3%
Cc1ccc(C(=O)CCC(=O)O)cc1 | -1% | 20 | -1% | -7% | 6%
COc1ccc2c(c1)C(=O)[C@@H](OC(=O)NS(=O)(=O)c1ccc(F)cc1)[C@H](c1ccc(OC)c(Br)c1)O2 | -14% | . | . | -20% | .
CCOC(=O)c1c(NC(=S)Nc2ccc(F)cc2)sc2c1CCC2 | -11% | 26 | 19% | 1% | -14%
CCN1C(=O)[C@H]2[C@H]3[C@H](O)[C@H](O)C/C(=N/OCC[C@H]4C=C[C@H](OC(C)=O)[C@@H](COC(C)=O)O4)[C@@H]3CC[C@@H]2C1=O | -3%[13.5 µM] | . | . | . | .
S=C(NCCC(c1ccccc1)c1ccccc1)Nc1cccc(Cl)c1 | ? | 42 | ? | -14% | 16µM*
CC1CCN(C(=O)CSc2nnc(Cc3cccn3C)n2CCc2ccccc2)CC1 | ? | -95* | -12% | -10% | -2%
O=C(O)c1cccc(COc2ccc(CO)cc2Cl)c1 | 12% | 8 | -18% | -22% | -2%
O=C(O)c1ccc2c(c1)C(=O)/C(=C\c1ccco1)C2=O | ? | . | -7%[46 µM] | . | .
COc1ccc(N(C)S(=O)(=O)c2cccc(C(=O)NCC3CCCO3)c2)cc1 (centres undefined) | ? | 35 | 18% | -15% | -7%
CC1=CC(=O)N(c2ccc(C)cc2)C1c1ccc(Cl)cc1 (centres undefined) | -2% | 33 | ? | 22µM* | 0%
Cn1c(-c2ccc(F)cc2)cnc1NCc1ccc(C#N)cc1 | 5µM* | -10 | -8% | -14% | -13%
c1ccc(CCNc2ncnc3scc(C4COc5ccccc5O4)c23)cc1 (centres undefined) | 0.056µM* | ? | -20% | -16% | -3%
COc1ccc(OC)c(C2SCCN2S(C)(=O)=O)c1 (centres undefined) | -5% | 27 | -1% | -9% | -3%
O=C(c1ccc(F)cc1)N1CCC(c2ccccc2)C1 (centres undefined) | -2% | . | . | . | .
CCOc1ccc(C(=O)Cc2ccc3oc(C(=O)O)cc3c2)c(O)c1 | ? | 5 | -4% | 7.9µM* | -4%
SMILES | ALDH1A1 block | PNC assembly inh | LMNA splice mod | HPGD block | 12-hLO inh
CC(=O)c1c(C)[nH]c(C(=O)CSc2nnc(C)s2)c1C | -4% | . | . | . | .
O=C1CC(c2ccccc2)CC2=C1C(c1ccccn1)Nc1ccccc1N2 (centres undefined) | -2% | -11 | -4% | -5% | -4%
CC1Cc2ccccc2N1C(=O)CO/N=C/c1ccccc1OC(F)F (centres undefined) | ? | 40 | -14% | -18% | 2%
CC(C)(C)c1cc[n+](-c2nc([O-])sc2C=O)cc1 | 6% | -113* | 7% | -4% | -2%
O=C(CCNC(=O)c1ccc([N+](=O)[O-])cc1)N/N=C/c1ccc(F)cc1 | 5% | . | ? | . | .
CCn1c(COc2ccc(C)cc2)nnc1SCC(=O)Nc1ccc(S(N)(=O)=O)cc1 | 22µM* | -20 | 9% | -7% | -6%
CC1(C)CC(=O)C(N=Nc2cc3c(cc2[N+](=O)[O-])OCCO3)=C(O)C1 | 0.56µM* | . | -10%[46 µM] | . | .
CCOC(=O)c1ccc(CN(Cc2ccccc2)S(=O)(=O)c2ccc(C)cc2)cc1 | . | . | -5%[46 µM] | . | .
O=C(Cc1cccs1)N/N=C/C=C\c1ccco1 | 25µM* | 51 | -11% | -20% | -7%
COc1ccccc1NC(=S)NC(=O)C(C)(C)C | -1% | -26 | ? | . | 13µM*
COc1ccc(C(CC(=O)N2CCCCC2)C(C)C)cc1 (centres undefined) | -3% | . | . | . | .
CCOc1ccc(NC(=O)C2CC(=O)OC2c2ccccc2)cc1 (centres undefined) | 25µM* | . | . | . | .
COc1ccc(Oc2ncc3ncc(=O)n(Cc4cccs4)c3n2)cc1 | ? | . | . | -16% | -8%
CCOc1ccc2nc(SCC(=O)NCc3ccco3)sc2c1 | -3% | ? | -14% | 22µM* | -4%
CCOc1cc(C(=O)N/N=C(\C)Cc2ccc(OC)cc2)cc(OCC)c1OCC | 2% | -26 | -6% | -10% | 2%
Cc1cccc(OCC(=O)NCc2ccc3c(c2)CCN3C(=O)c2ccc(Cl)cc2)c1 | . | . | 8%[46 µM] | . | .
COc1cccc(C(=O)Nc2cc(C)ccc2NC(=O)COc2ccccc2)c1 | 14µM* | 20 | 1% | . | -7%
Cc1ccc(-c2cn3nc(N4CCCC(C(=O)NCc5ccc(F)cc5)C4)sc3n2)cc1 (centres undefined) | . | . | -24%[46 µM] | . | .
O=C(c1cc2c(s1)CCCC2)n1cccn1 | ? | 59 | 3% | 16µM* | -4%
C=CCn1cnc2c(c1=O)c1nc3ccccc3nc1n2/N=C/c1cc(OC)c(OC)c(OC)c1 | -6% | 29 | -14% | -15% | -1%
CCc1nnc(NC(=O)CSc2nnc(CNc3ccc(F)cc3)n2C2CCCCC2)s1 | 10µM* | 44 | ? | -9% | -8%
COc1ccc(-c2cc(N)n(S(=O)(=O)c3c(F)c(F)c(F)c(F)c3F)n2)cc1OC | 32µM* | -22 | ? | -21% | -20%
C#CCCCO/N=C1/C[C@@H](O)[C@@H](O)[C@@H]2[C@@H]3C(=O)N(CC)C(=O)[C@H]3CC[C@H]12 | 2%[13.5 µM] | . | . | . | .
Cc1cc(OCC(=O)Nc2cnn(CCCC(=O)O)c2)ccc1[N+](=O)[O-] | -1% | . | . | . | .
O=C(NCCc1ccccc1)C1CCN(Cc2cc3ccccc3n2Cc2ccccc2)CC1 | . | . | -16%[46 µM] | . | .
Oc1ccccc1-c1csc(-c2ccccc2)n1 | -6% | . | . | . | .
CC1CCC(NC(=O)Cn2c(=O)[nH]c3ccsc3c2=O)CC1 (centres undefined) | 4% | -27 | 3% | -1% | -3%
